T1: RBFOX1 RRM RbFoxmut (Fox-RRM*) (Homo sapiens, UniProt Q9NWB1 109-208, R118D;E147R;N151S;E152T)
T1 sequence: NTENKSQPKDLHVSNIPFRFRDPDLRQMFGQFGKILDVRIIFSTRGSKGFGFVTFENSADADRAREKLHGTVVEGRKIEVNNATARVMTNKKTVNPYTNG

B1: GAGCACA (DNA:RNA)
RNA: GGGAGACCGGAAUUCAGAUUGUCCGAGCACAUUAAAUCCCGUCGUAGCCACCA
DNA 1: CAATCTGAATTCCGGTCTCCC
DNA 2: TGGTGGCTACGACGGGATT
B2: UGGCUAC (DNA:RNA)
RNA: B1 RNA with G25U, A26G, A29U, C30A, A31C
DNA 1: CAATCTGAATTCCGGTCTCCC
DNA 2: TGGTGGCTACGACGGGATT
B3: UGGCCCU (DNA:RNA)
RNA: B1 RNA with G25U, A26G, A29C, A31U
DNA 1: CAATCTGAATTCCGGTCTCCC
DNA 2: TGGTGGCTACGACGGGATT
B4: GGUCUUG (DNA:RNA)
RNA: B1 RNA with A26G, G27U, A29U, C30U, A31G
DNA 1: CAATCTGAATTCCGGTCTCCC
DNA 2: TGGTGGCTACGACGGGATT
B5: AGUCGUC (DNA:RNA)
RNA: B1 RNA with G25A, A26G, G27U, A29G, C30U, A31C
DNA 1: CAATCTGAATTCCGGTCTCCC
DNA 2: TGGTGGCTACGACGGGATT
B6: GGUCGUC (DNA:RNA)
RNA: B1 RNA with A26G, G27U, A29G, C30U, A31C
DNA 1: CAATCTGAATTCCGGTCTCCC
DNA 2: TGGTGGCTACGACGGGATT
B7: AGUCUUG (DNA:RNA)
RNA: B1 RNA with G25A, A26G, G27U, A29U, C30U, A31G
DNA 1: CAATCTGAATTCCGGTCTCCC
DNA 2: TGGTGGCTACGACGGGATT
B8: GUCGGUC (DNA:RNA)
RNA: B1 RNA with A26U, G27C, C28G, A29G, C30U, A31C
DNA 1: CAATCTGAATTCCGGTCTCCC
DNA 2: TGGTGGCTACGACGGGATT
B9: ACCAGUC (DNA:RNA)
RNA: GGGAGACCGGAAUUCAGAUUGUCCACCAGUCUUAAAUCCCGUCGUAGCCACCA
DNA 1: CAATCTGAATTCCGGTCTCCC
DNA 2: TGGTGGCTACGACGGGATT
B10: CACCGUC (DNA:RNA)
RNA: B9 RNA with A25C, C26A, A28C
DNA 1: CAATCTGAATTCCGGTCTCCC
DNA 2: TGGTGGCTACGACGGGATT
B11: CGUCUUG (DNA:RNA)
RNA: B9 RNA with A25C, C26G, C27U, A28C, G29U, C31G
DNA 1: CAATCTGAATTCCGGTCTCCC
DNA 2: TGGTGGCTACGACGGGATT
B12: GGAUUGG (DNA:RNA)
RNA: B1 RNA with A26G, G27A, C28U, A29U, C30G, A31G
DNA 1: CAATCTGAATTCCGGTCTCCC
DNA 2: TGGTGGCTACGACGGGATT
B13: GUCUUGG (DNA:RNA)
RNA: B9 RNA with A25G, C26U, A28U, G29U, U30G, C31G
DNA 1: CAATCTGAATTCCGGTCTCCC
DNA 2: TGGTGGCTACGACGGGATT
B14: GUUGGUC (DNA:RNA)
RNA: B9 RNA with A25G, C26U, C27U, A28G
DNA 1: CAATCTGAATTCCGGTCTCCC
DNA 2: TGGTGGCTACGACGGGATT
B15: CGUCGUC (DNA:RNA)
RNA: B9 RNA with A25C, C26G, C27U, A28C
DNA 1: CAATCTGAATTCCGGTCTCCC
DNA 2: TGGTGGCTACGACGGGATT
B16: AGAGUGG (DNA:RNA)
RNA: B9 RNA with C26G, C27A, A28G, G29U, U30G, C31G
DNA 1: CAATCTGAATTCCGGTCTCCC
DNA 2: TGGTGGCTACGACGGGATT
B17: UCUGGAG (DNA:RNA)
RNA: B9 RNA with A25U, C27U, A28G, U30A, C31G
DNA 1: CAATCTGAATTCCGGTCTCCC
DNA 2: TGGTGGCTACGACGGGATT
B18: AUGUAGG (DNA:RNA)
RNA: B1 RNA with G25A, A26U, C28U, C30G, A31G
DNA 1: CAATCTGAATTCCGGTCTCCC
DNA 2: TGGTGGCTACGACGGGATT
B19: AUCUCCA (DNA:RNA)
RNA: B9 RNA with C26U, A28U, G29C, U30C, C31A
DNA 1: CAATCTGAATTCCGGTCTCCC
DNA 2: TGGTGGCTACGACGGGATT
B20: GAUAAGU (DNA:RNA)
RNA: B1 RNA with G27U, C28A, C30G, A31U
DNA 1: CAATCTGAATTCCGGTCTCCC
DNA 2: TGGTGGCTACGACGGGATT

Substitutions are numbered along the chain they refer to; changes in the protein carry UniProt numbers. The full ranking holds about 16,000 sequences; the median of “ka relative to ugcaugu” is about 0.096, and the highest 2% start at about 0.35. This is one part of a sample in which the highest values are shown more often than they occur.

In this assay the target is T1, RBFOX1 RRM RbFoxmut (Fox-RRM*). As to the kind of experiment: EMSA; HiTS-Eq, 1 nM pool, 10 min; buffer printed only for the single-RNA assays: 10 mM Tris pH 7.5, 150 mM NaCl, 3.4 mM EDTA, 0.001% NP-40, 30 C. The settings on record: tags: His6 N-terminal (pET28a); label: 5' 32P. The essentials:
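Relative association constants, normalised to the cognate motif, were derived by comparing read counts of each RNA species with those of the control reaction. The RNA sequenced was the free fraction, separated by 8% native PAGE after a 10 min equilibration in 50 µL of 1 nM 5′-radiolabelled RNA (7 randomized nucleotides) with increasing concentrations of purified wild-type or mutant RbFox RRM.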
(A gel shift assay detects complexes by their altered migration in electrophoresis.)
With B1, the binding signal is 0.0821 KA relative to UGCAUGU.

With B2, the binding signal was 0.0987 KA relative to UGCAUGU.

As for B3, the binding signal is 0.0838 KA relative to UGCAUGU.

Turning to B4, the binding signal is 0.368 KA relative to UGCAUGU.

As for B5, the binding signal is 0.117 KA relative to UGCAUGU.

Consider B6, for which the binding signal was 0.159 KA relative to UGCAUGU.

On to B7, for which the binding signal is 0.459 KA relative to UGCAUGU.

B8: the binding signal was 0.171 KA relative to UGCAUGU.

Turning to B9, the binding signal is 0.063 KA relative to UGCAUGU.

As to B10, the binding signal was 0.0639 KA relative to UGCAUGU.

Turning to B11, the binding signal was 0.615 KA relative to UGCAUGU.

As to B12, the binding signal is 0.219 KA relative to UGCAUGU.

Consider B13, for which the binding signal was 0.403 KA relative to UGCAUGU.

On to B14, for which the binding signal was 0.164 KA relative to UGCAUGU.

Take B15: the binding signal was 0.186 KA relative to UGCAUGU.

For B16, the binding signal is 0.107 KA relative to UGCAUGU.

For the molecule B17, the binding signal is 0.0838 KA relative to UGCAUGU.

B18: the binding signal was 0.128 KA relative to UGCAUGU.

For B19, the binding signal is 0.0926 KA relative to UGCAUGU.

Consider B20, for which the binding signal is 0.0905 KA relative to UGCAUGU.

Values taken from article PMC9911399, “Two distinct binding modes provide the RNA-binding protein RbFox with extraordinary sequence specificity”.
